# Only a selection was taken, and the strongest signals are over-represented in it overall.
# Assays:
# Experiment in all cases: glycan array binding signal (z-score within array); higher = stronger binding
# Details in all cases: glycan notation: IUPAC condensed, linker removed
# [1] = system: Neu5Ac9Ac(a2-6)Gal(b1-4)GlcNAc
# Outline: (§1)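 From the Consortium for Functional Glycomics database, 3228 arrays were curated, keeping only those whose protein sequence was available. Binding is given as a within-array Z-score averaged across arrays sharing a protein sequence and across linkers. Negative Z-scores can be read as non-binding.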
# [2] = system: Neu5Ac(a2-6)Gal(b1-4)GlcNAc(b1-6)[Gal(b1-3)GlcNAc(b1-3)]Gal(b1-4)Glc
# Outline: as §1
# [3] = system: Neu5Ac(a2-6)Gal(b1-4)GlcNAc
# Outline: as §1
# [4] = system: Neu5Ac(a2-6)GalNAc(b1-4)GlcNAc
# Outline: as §1
# [5] = system: Neu5Ac(a2-6)GlcNAc(b1-4)GlcNAc
# Outline: as §1
# [6] = system: Neu5Ac(a2-8)Neu5Ac(a2-3)Gal(b1-3)GalNAc(b1-4)[Neu5Ac(a2-3)]Gal(b1-4)Glc
# Outline: as §1
# [7] = system: Neu5Ac(a2-8)Neu5Ac(a2-8)Neu5Ac(a2-8)Neu5Ac(a2-8)Neu5Ac(a2-8)Neu5Ac(a2-8)Neu5Ac(a2-8)Neu5Ac
# Outline: as §1
# [8] = system: Neu5Ac(a2-8)Neu5Ac(a2-3)Gal(b1-3)GalNAc(b1-4)[Neu5Ac(a2-8)Neu5Ac(a2-3)]Gal(b1-4)Glc
# Outline: as §1
# [9] = system: Neu5Ac(a2-6)Gal(b1-4)GlcNAc(b1-3)[Neu5Ac(a2-6)Gal(b1-4)GlcNAc(b1-6)]GalNAc
# Outline: as §1
# [10] = system: Neu5Ac(a2-6)Gal(b1-4)GlcNAc6S
# Outline: as §1
# [11] = system: Neu5Ac(a2-6)Gal
# Outline: as §1
# [12] = system: Neu5Ac(a2-8)Neu5Ac(a2-3)[Gal(b1-3)GalNAc(b1-4)]Gal(b1-4)Glc
# Outline: as §1
# [13] = system: Neu5Gc(a2-3)Gal(b1-3)GlcNAc
# Outline: as §1
# [14] = system: Neu5Ac(a2-8)Neu5Ac(a2-3)Gal(b1-4)Glc
# Outline: as §1
# [15] = system: Neu5Ac(a2-8)Neu5Ac(a2-8)Neu5Ac(a2-3)[GalNAc(b1-4)]Gal(b1-4)Glc
# Outline: as §1
# [16] = system: Neu5Gc(a2-3)Gal(b1-3)[Fuc(a1-4)]GlcNAc
# Outline: as §1
# [17] = system: Neu5Gc(a2-3)Gal(b1-4)GlcNAc
# Outline: as §1
# [18] = system: Neu5Ac(a2-8)Neu5Ac(a2-3)Gal(b1-4)GlcNAc
# Outline: as §1
substance,measurement,setting,value
"GspB (Streptococcus gordonii), Q939N5",glycan array binding signal (z-score),[1],2.97
Epa22,glycan array binding signal (z-score),[2],0.104
same,glycan array binding signal (z-score),[3],-0.607
same,glycan array binding signal (z-score),[4],-0.394
same,glycan array binding signal (z-score),[5],-0.046
"MIC3-MAR5 (Eimeria tenella), B6VCV4",glycan array binding signal (z-score),[6],3.86
same,glycan array binding signal (z-score),[7],-0.75
"BambL (Burhholderia ambifaria), Q0B4G1",glycan array binding signal (z-score),[8],-0.308
AgI/II Vhelical-GFP (Streptococcus mutans),glycan array binding signal (z-score),[9],-0.298
same,glycan array binding signal (z-score),[10],-0.076
same,glycan array binding signal (z-score),[11],-0.257
same,glycan array binding signal (z-score),[6],-0.253
same,glycan array binding signal (z-score),[12],0.136
same,glycan array binding signal (z-score),[13],0.551
Actinohivin (Actinomycete K97),glycan array binding signal (z-score),[10],-0.199
same,glycan array binding signal (z-score),[4],-0.197
same,glycan array binding signal (z-score),[11],-0.147
same,glycan array binding signal (z-score),[14],-0.163
same,glycan array binding signal (z-score),[15],-0.14
same,glycan array binding signal (z-score),[16],-0.168
LcI (Legionella pneumophila),glycan array binding signal (z-score),[4],-0.669
same,glycan array binding signal (z-score),[1],0.198
"SpGH101 (Streptococcus pneumoniae), Q8DR60",glycan array binding signal (z-score),[3],-0.172
same,glycan array binding signal (z-score),[17],-0.177
AgI/IIC123-GFP (Streptococcus mutans),glycan array binding signal (z-score),[18],-0.506
same,glycan array binding signal (z-score),[17],-0.472
"MIC3-MAR1b (Eimeria tenella), B6VCV4",glycan array binding signal (z-score),[2],1.38
same,glycan array binding signal (z-score),[7],-0.531
"SiiE (Salmonella typhimurium), A0A0H3NVH0",glycan array binding signal (z-score),[15],-0.437

# Source: the supplement of paper PMC8728848
